TRb-SRC2 inh – qHTS for Inhibitors of the Interaction of Thyroid Hormone Receptor and Steroid Receptor Coregulator 2. TRbeta-SRC2 peptide binding, fluorescence polarization; receptor liganded with 1 µM T3. AID 1469, 2008. Potency, µM (doses to about 106 µM), usual class: inhibitors. 0.065% of 280,000 active. Thyroid hormone receptor beta (Homo sapiens), P10828; active means well fitted inhibition curve with a large enough effect; inconclusive means small, poorly fitted or top-dose-only effect, or effect the other way; further: nearly all actives have a fitted effect of over 50% in size
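Polarization signal, normalized between peptide-alone and full complex controls, measured compound effects on T3-liganded human TRb LBD (0.6 uM) binding 20 nM Texas Red SRC2 peptide after 5 hr.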
TexasRed fluor – Total Fluorescence Counterscreen for Inhibitors of the Interaction of Thyroid Hormone Receptor and Steroid Receptor Coregulator 2; TRb/SRC2 Texas Red total fluorescence interference; Potency, µM (highest dose often 106 µM); 0.29% of 280,000 active; AID 1479, 2009; active means well fitted curve in either direction with a large enough effect; inconclusive means small, poorly fitted or top-dose-only effect
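Human TRβ ligand-binding domain (0.6 uM) and Texas Red SRC2 peptide (20 nM) in Tris buffer with 1 uM T3 and 5% DMSO were incubated with pinned compound for 5 hr at ambient temperature. Total fluorescence was computed as S + 2P (555/632 nm).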
ERG-DNA inh – qHTS for Small Molecule Inhibitors of the ERG Ets/DNA interaction | AID 624246, 2012 | fluorescence polarization, His-ERG Ets domain / labelled DNA | Potency, µM (doses to about 76.9 µM), usual class: inhibitors | 0.028% of 370,000 active | Transcriptional regulator ERG (Homo sapiens), P11308; active means well fitted inhibition curve with a large enough effect in the polarisation, with a control signal flat; inconclusive means small, poorly fitted or top-dose-only effect, or effect the other way, or a change in a side signal; inactive means no such curve, though single readings can be large or run the other way; the % refers to the polarisation;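 further: polarization taken with two DNA probes labelled with fluorescein and Texas red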
Target sequence (P11308 whole entry, looked up, the tested form may be a part): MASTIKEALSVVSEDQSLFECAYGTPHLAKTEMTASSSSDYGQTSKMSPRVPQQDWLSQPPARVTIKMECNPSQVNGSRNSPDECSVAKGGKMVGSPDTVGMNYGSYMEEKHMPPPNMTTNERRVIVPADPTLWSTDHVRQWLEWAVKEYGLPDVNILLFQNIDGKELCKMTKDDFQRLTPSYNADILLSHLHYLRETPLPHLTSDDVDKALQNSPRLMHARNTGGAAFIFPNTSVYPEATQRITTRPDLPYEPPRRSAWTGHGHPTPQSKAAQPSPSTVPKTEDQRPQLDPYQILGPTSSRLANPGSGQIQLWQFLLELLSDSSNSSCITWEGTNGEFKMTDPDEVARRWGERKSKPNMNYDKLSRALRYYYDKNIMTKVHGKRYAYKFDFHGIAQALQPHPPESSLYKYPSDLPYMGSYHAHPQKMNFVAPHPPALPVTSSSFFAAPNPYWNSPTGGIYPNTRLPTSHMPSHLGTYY
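His-tagged ERG Ets domain (1 uM in the protein solution; 300mM KCl, 50mM Tris-HCl, 1mM EDTA, 1mM DTT, pH 7.5) received compound, then a probe mix of 5 nM fluorescein-DNA and 100nM Texas-615-DNA. Fluorescence polarization was read for both dyes.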
A number is an active result; ! = not active in a repeat; [ ] = dose if it differs, or a comment. The full list was thinned out, with hits kept by preference.

Results for Nc1c(C(=O)Nc2nc3ccccc3s2)sc2nc(-c3cccs3)ccc12 ?
TRb-SRC2 inh: inconclusive; TexasRed fluor: 32µM[quencher]; ERG-DNA inh: inactive

Results for Cc1nc(SCCOc2ccccc2)[nH]c(=O)c1Cc1ccccc1 ?
TRb-SRC2 inh: inactive; TexasRed fluor: inactive; ERG-DNA inh: inactive

What do the screens show for `CCOC(=O)CSc1nnc2cc(C)c3ccccc3n12`?
TRb-SRC2 inh: inactive; TexasRed fluor: inactive; ERG-DNA inh: inactive

What do the screens show for `COc1cccc(NC(=O)CSc2ncc(S(=O)(=O)c3ccccc3)c(=O)[nH]2)c1`?
TRb-SRC2 inh: inactive; TexasRed fluor: inactive; ERG-DNA inh: inactive

How did CNc1nc(=O)n(C2CCCCC2)c(=O)n1C do in these assays?
TRb-SRC2 inh: inactive; TexasRed fluor: inactive

What do the screens show for `O=C(NCCC1=CCCCC1)c1ccc2c(c1)N(Cc1ccccc1F)C(=O)c1ccccc1S2=O` (stereo not given)?
TRb-SRC2 inh: inactive; TexasRed fluor: inactive; ERG-DNA inh: inactive

What do the screens show for `COc1cc2oc(-c3ccccc3)cc(=O)c2cc1OC`?
TRb-SRC2 inh: inactive; TexasRed fluor: inactive

Results for Nc1nc(-c2ccco2)c(-c2ccco2)s1 ?
TRb-SRC2 inh: inactive; TexasRed fluor: inactive; ERG-DNA inh: inactive

What do the screens show for `COc1ccc(N)c2c1C(=O)c1ccccc1C2=O`?
TRb-SRC2 inh: 32µM; TexasRed fluor: 50µM[fluorescent]; ERG-DNA inh: inconclusive

How did Oc1cc(O)cc(/C=C/c2ccc(O)c(O)c2)c1 do in these assays?
TRb-SRC2 inh: inconclusive; TexasRed fluor: 50µM![quencher]; ERG-DNA inh: inactive

What do the screens show for `C=CCOC(=O)N[C@@H](c1ccccc1)[C@@H](C)[N+](=O)[O-]`?
TRb-SRC2 inh: inactive; TexasRed fluor: inactive

Results for O=C(N/N=C/c1ccc(OCc2ccccc2)cc1)c1ccncc1 ?
TRb-SRC2 inh: inactive; TexasRed fluor: inactive; ERG-DNA inh: inactive

Results for C=C[C@H]1CN2CC[C@@H]1C[C@H]2[C@@H](O)c1ccnc2ccc(OC)cc12 ?
TRb-SRC2 inh: inactive

What do the screens show for `Cc1ccc(CNC(=O)C2CCCN(c3nnc(-n4c(C)ccc4C)s3)C2)cc1` (stereo not given)?
TRb-SRC2 inh: inactive; TexasRed fluor: inactive; ERG-DNA inh: inactive

Results for Cc1cccc(NC(=O)CSc2nc(C)c(Cc3ccccc3)c(=O)[nH]2)c1 ?
TRb-SRC2 inh: inactive; TexasRed fluor: inactive; ERG-DNA inh: inactive

How did CCOc1ccccc1CNC(=O)CN1C(=O)c2cccnc2Oc2ccc(C)cc21 do in these assays?
TRb-SRC2 inh: inactive; TexasRed fluor: 22µM[quencher]; ERG-DNA inh: inactive

Results for CCS(=O)(=O)Nc1ccc(-c2cc(-c3ccccc3)c3cc(C)ccc3n2)cc1 ?
TRb-SRC2 inh: inactive; TexasRed fluor: 0.14µM[quencher]

How did Cc1ccc(NC(=O)CSc2nnc(-c3cccnc3)s2)cc1 do in these assays?
TRb-SRC2 inh: inconclusive; TexasRed fluor: 0.32µM[quencher]; ERG-DNA inh: inactive

How did CCOC(=O)[C@H](C)Oc1ccc(Oc2nc3ccc(Cl)cc3o2)cc1 do in these assays?
TRb-SRC2 inh: inactive; TexasRed fluor: inactive

Results for NC(=O)C1CCN(C(=O)c2ccc(NC(=O)c3nsc4ccccc34)cc2)CC1 ?
TRb-SRC2 inh: inactive; TexasRed fluor: inactive; ERG-DNA inh: inactive

How did O=C(NCc1ccccc1)C1CCN(C(=O)c2cnn(-c3ccccc3)c2-n2cccc2)CC1 do in these assays?
TRb-SRC2 inh: inactive; TexasRed fluor: 32µM[quencher]; ERG-DNA inh: inactive

How did COc1ccc(-c2noc(CCC(=O)Nc3cccnc3)n2)cc1OC do in these assays?
TRb-SRC2 inh: inactive; TexasRed fluor: inactive; ERG-DNA inh: inactive

What do the screens show for `CCN(CC)CCCC(C)n1c(-c2ccccc2)nc2c(NCc3ccccc3)nc(C)nc21` (stereo not given)?
TRb-SRC2 inh: inactive; TexasRed fluor: inactive

How did O=C(NCCc1ccccc1)c1nnc(Cc2cccc(F)c2)o1 do in these assays?
TRb-SRC2 inh: inactive; TexasRed fluor: 0.0056µM[quencher]; ERG-DNA inh: inactive

Results for CNc1nc(=O)n(C2CCC(O)CC2)c(=O)n1C (stereo not given) ?
TRb-SRC2 inh: inactive; TexasRed fluor: inactive

What do the screens show for `NN(c1ccccc1)c1ccccc1`?
TRb-SRC2 inh: inactive; TexasRed fluor: inactive

How did COc1cc(NC(=O)c2cc3c(=O)n(Cc4ccco4)ccc3nc2C)cc(OC)c1OC do in these assays?
TRb-SRC2 inh: inactive; TexasRed fluor: inactive; ERG-DNA inh: inactive

What do the screens show for `O=C(N/N=C/c1ccc(O)c(O)c1)N/N=C/c1ccc(O)c(O)c1`?
ERG-DNA inh: inactive

Results for COc1ccc(OC)c2c1C(=O)c1ccccc1C2=O ?
TRb-SRC2 inh: inactive; TexasRed fluor: inactive; ERG-DNA inh: 32µM

What do the screens show for `CC(C)C(=O)OCC(C)(C)C(O)C(C)C` (stereo not given)?
TRb-SRC2 inh: inactive; TexasRed fluor: inactive

What do the screens show for `Cc1c(C(=O)N2CCCC2)oc2c1-c1nn(CC(=O)NC(C)c3ccccc3)cc1CC2` (stereo not given)?
TRb-SRC2 inh: inactive; TexasRed fluor: inactive; ERG-DNA inh: inactive

How did CC(=O)N1CCN(c2ccc(NCc3ccc4c(c3)OCO4)cc2)CC1 do in these assays?
TRb-SRC2 inh: 40µM; TexasRed fluor: inactive; ERG-DNA inh: inactive

What do the screens show for `CC1CN(C(=O)N2CCC(C(=O)NCCCc3ccccc3)CC2)c2ccccc2O1` (stereo not given)?
TRb-SRC2 inh: inactive; TexasRed fluor: inactive; ERG-DNA inh: inactive

How did C=C(C)C(=O)OCC[N+](C)(C)C do in these assays?
TRb-SRC2 inh: inactive; TexasRed fluor: inactive

Results for CC1(C)CC(OC(=O)CCCCCCCCC(=O)OC2CC(C)(C)NC(C)(C)C2)CC(C)(C)N1 ?
TRb-SRC2 inh: inactive; TexasRed fluor: inactive

What do the screens show for `OCc1cccc(Oc2ccccc2)c1`?
TRb-SRC2 inh: inactive; TexasRed fluor: inactive

Results for Oc1ccc(N=Cc2ccc(OCc3ccccc3)cc2)cc1 ?
TRb-SRC2 inh: 40µM; TexasRed fluor: inactive; ERG-DNA inh: 14µM

What do the screens show for `Cc1ccc(NC(=O)CSc2nc(C)c(Cc3ccccc3)c(=O)[nH]2)cc1C`?
TRb-SRC2 inh: inconclusive; TexasRed fluor: 40µM![quencher]; ERG-DNA inh: inactive

How did Cc1ccc(NC(=O)CSc2ncc(S(=O)(=O)c3ccccc3)c(=O)[nH]2)cc1C do in these assays?
TRb-SRC2 inh: inactive; TexasRed fluor: 0.0003µM[quencher]; ERG-DNA inh: inactive

What do the screens show for `CCCC(=Nc1ccccc1)C1=C(O)C(C(=O)OC)C(C)(C)CC1=O` (stereo not given)?
TRb-SRC2 inh: inactive; TexasRed fluor: inactive

How did Cc1ccc(-c2nc(-c3ccncc3)no2)c(Cl)c1 do in these assays?
ERG-DNA inh: inactive

What do the screens show for `CC1=[N+](C)c2c(ccc3cccnc23)C1(C)C`?
TRb-SRC2 inh: 25µM; TexasRed fluor: 11µM[fluorescent]; ERG-DNA inh: inactive

What do the screens show for `Cc1cc(/C=C/c2ccc3cc(N(C)C)ccc3[n+]2C)c(C)n1-c1ccccc1`?
TRb-SRC2 inh: inconclusive; TexasRed fluor: 40µM[fluorescent]

Results for COc1ccc(-c2nc3c(C#N)c[nH]n3c2NC2CCCC2)cc1 ?
TRb-SRC2 inh: inactive; TexasRed fluor: inactive; ERG-DNA inh: inactive

Assay outcomes from PubChem BioAssay.
